Rows were chosen to be rich in hits. Some 7.3% of all compounds tested hit in one or more screens of this group.
NPC1 prom act: NPC1 promoter activation; Huh7 NPC1 promoter luciferase reporter, 24 h; Potency, µM (doses to about 9.22 µM), for inactives: at the top dose activation, most hits filed as activators; 2.4% of 320,000 active; AID 485313; further: % of control where 0% means no effect; nearly all actives have a fitted effect of over 60% in size
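Stably transfected Huh7 (NPC1 promoter→luciferase), 1500 cells/well in Opti-MEM + 10% FBS, 2 h settle, then compound 24 h at 37 °C. Luminescence after 10 min with Amplite reagent.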
Rab9 prom act: Rab9 promoter activation; Huh7 Rab9 promoter-luciferase reporter, luminescence, 24 h; Potency, µM (highest dose often 9.22 µM), without a hit: at the top dose activation, negative = inhibition, actives largely listed as activators; 2.8% of 320,000 active; further: % of control where 0% means no effect; nearly all actives have a fitted effect of over 60% in size
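Huh7 reporter line, Rab9 promoter upstream of luciferase. Compound exposure 24 h at 37 °C in reduced-serum medium with 10% FBS. Read-out: luminescence.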
FLuc counter: counter-screen for miR-21 project: firefly luciferase inhibitors or activators. P08659. purified FLuc, Km substrates, luminescence inhibition. Potency, µM (titrated, usually from 57.5 µM), for the others: at the highest dose activity change, negative = inhibition, actives largely listed as inhibitors. 6.9% of 360,000 active. AID 588342;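 further: plate controls were vehicle for no effect and reference inhibitor for full effect; nearly all actives have a fitted effect of over 55% in size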
Target sequence (P08659 whole entry, looked up): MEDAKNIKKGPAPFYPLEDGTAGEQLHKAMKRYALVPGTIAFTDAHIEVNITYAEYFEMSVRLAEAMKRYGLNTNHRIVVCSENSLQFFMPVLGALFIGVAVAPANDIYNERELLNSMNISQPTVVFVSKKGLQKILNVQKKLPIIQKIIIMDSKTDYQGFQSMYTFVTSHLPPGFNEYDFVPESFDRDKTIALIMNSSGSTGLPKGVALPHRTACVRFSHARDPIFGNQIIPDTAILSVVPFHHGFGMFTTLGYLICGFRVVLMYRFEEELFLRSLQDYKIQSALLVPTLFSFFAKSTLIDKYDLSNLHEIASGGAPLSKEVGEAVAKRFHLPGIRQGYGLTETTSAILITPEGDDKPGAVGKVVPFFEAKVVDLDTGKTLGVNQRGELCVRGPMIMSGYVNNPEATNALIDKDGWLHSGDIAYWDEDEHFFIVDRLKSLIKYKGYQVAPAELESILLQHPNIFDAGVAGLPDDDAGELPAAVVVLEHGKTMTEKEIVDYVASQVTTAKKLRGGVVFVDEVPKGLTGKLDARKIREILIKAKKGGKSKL
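Biochemical qHTS of compounds, final roughly 60 µM downward over six points, against 10 nM purified firefly luciferase using Km concentrations of substrates (10 uM D-luciferin, 10 uM ATP) in Tris acetate pH 7.5 buffer; luminescence output.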
KinaseGlo FLuc: blocks Kinase-Glo luciferase, a counter-screen artifact. Q27757. Kinase-Glo luciferase, ATP luminescence, 8 min. Potency, µM (series often up to 38.3 µM), inactives show at the top dose activity change, negative = inhibition, most hits filed as inhibitors. 0.28% of 200,000 active; further: on the % scale 0 is the no-effect control and ±100 the full control effect; nearly all actives have a fitted effect of over 60% in size
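Light output from Kinase-Glo luciferase with luciferin and 10 uM ATP in 50 mM imidazole pH 7.2, KCl, MgCl2, Tween 20, BSA; compound pin-delivered, 8-min ambient incubation, then luminescence read.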
SMN2 splice enh: increases expression of the SMN2 splice variant; HEK293 SMN2-luciferase splicing reporter, luminescence, 30-36 h; Potency, µM (series often up to 46.1 µM), for the others: at the top dose activity change, positive = activation, most hits filed as activators; 2.8% of 210,000 active; AID 1458; further: % of control where 0% means no effect; nearly all actives have a fitted effect of over 55% in size
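HEK293 cells carry an SMN2 […]–luciferase reporter in which exon 7 inclusion puts luciferase in frame. Cells were plated 10-12 h before compound addition, then incubated 30-36 h at 37C. ONE-Glo luminescence was read; sodium butyrate at 4.5 mM final served as control.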
An asterisk follows results filed as active; [ ] = another dose, or the depositor's remark. The call rests on the fitted dose curve; in most records, active means well fitted curve in the direction sought with a large enough effect; inconclusive means small, poorly fitted or top-dose-only effect, or another doubt; inactive means no such curve, though single readings can be large; an effect the other way counts as inactive or inconclusive. Potency means the concentration at half of the fitted maximal effect.

`CSc1nc(C)cc(Nc2ccc(O)c(CN3CCCCC3)c2)n1` gave KinaseGlo FLuc -4%[7.66 µM] and SMN2 splice enh -4%[9.22 µM].
Screening Cc1ccc(NC(=O)NCc2cccn2Cc2ccccc2)c(C)c1 returned FLuc counter -2%.
For Cc1ccc(C)c(N2CCN(C(=O)Cn3cnc4sc(C)c(S(=O)(=O)N5CCN(c6ncccn6)CC5)c4c3=O)CC2)c1 the results were FLuc counter 11% and SMN2 splice enh 8%.
For O=C(NCCc1cccs1)C1CC(c2ccccc2[N+](=O)[O-])=NO1 (stereo not given) the results were NPC1 prom act inconclusive, Rab9 prom act inconclusive, FLuc counter 15µM*, KinaseGlo FLuc 0% and SMN2 splice enh 24%.
For COc1ccc2c(c1)CCc1c(C(=O)N3CCCCCC3)noc1-2 the results were NPC1 prom act 1.6µM*, Rab9 prom act 2.8µM*, FLuc counter 7.6µM*, KinaseGlo FLuc -1% and SMN2 splice enh inconclusive.
Screening Cc1cccc(Nc2nc(-c3sc(C)nc3C)cs2)c1 returned NPC1 prom act inconclusive, Rab9 prom act inconclusive and FLuc counter 19µM*.
COc1ccc(OC)c2sc(NC(=O)C3=COCCO3)nc12 was read as NPC1 prom act -2%, Rab9 prom act 12%, FLuc counter -17%, KinaseGlo FLuc -17% and SMN2 splice enh -49%.
Screening Nc1cc(=O)nc(SCC(=O)Nc2ccc(F)cc2)n1-c1ccccc1Cl returned FLuc counter -16% and SMN2 splice enh 0%.
Screening CC(C)Cc1nn2c(=O)cc(COC(=O)c3cccc(NS(C)(=O)=O)c3)nc2s1 returned FLuc counter -3%.
For COc1cccc([C@@H]2Oc3ccc(OC)cc3C[C@H]2OC(=O)Nc2cc(OC)c(OC)c(OC)c2)c1 the results were KinaseGlo FLuc 3% and SMN2 splice enh 4%.
Screening Clc1ccc(-c2ccc(SCc3ccccn3)nn2)cc1 returned NPC1 prom act 2.2µM*, Rab9 prom act 3.2µM*, FLuc counter inconclusive, KinaseGlo FLuc -1% and SMN2 splice enh inconclusive.
Screening COc1ccc(CC(=O)Nc2ccc(-c3ccc4nnc(C)n4n3)cc2)cc1OC returned NPC1 prom act -11%, Rab9 prom act -19%, FLuc counter 0%, KinaseGlo FLuc 4% and SMN2 splice enh 18µM*.
`COc1ccc2ccc(Oc3ncccn3)cc2c1` gave NPC1 prom act 9%, Rab9 prom act inconclusive, FLuc counter -24%, KinaseGlo FLuc 0% and SMN2 splice enh 18%.
Cc1ccc(-c2cc3ccccc3nc2N)cc1 was read as NPC1 prom act 5µM*, Rab9 prom act inconclusive and FLuc counter 3µM*.
For Cc1ccsc1C(=O)OCc1cc(=O)n2ccsc2n1 the results were NPC1 prom act 2.5µM*, Rab9 prom act 1.4µM* and FLuc counter 11µM*.
For O=C(Nc1ccc(-c2cn3ccccc3n2)cc1)c1ccc(Cl)cc1 the results were NPC1 prom act inconclusive, Rab9 prom act 27%, FLuc counter -18%, KinaseGlo FLuc -2% and SMN2 splice enh inconclusive.
Screening O=[N+]([O-])c1cccc(/C=N/Nc2nccnc2Cl)c1 returned NPC1 prom act 2.8µM*, Rab9 prom act 2µM*, FLuc counter 12µM*, KinaseGlo FLuc 10µM* and SMN2 splice enh inconclusive.
`COc1ccc(/C=N/Nc2nc(Nc3ccccc3)nc(N3CCCCC3)n2)c(OC)c1` gave NPC1 prom act -2%, Rab9 prom act -3%, FLuc counter 6.7µM*, KinaseGlo FLuc 0% and SMN2 splice enh -21%.
For O=C(CSc1nc2sc3c(c2c(=O)[nH]1)CCCC3)Nc1ccccc1F the results were FLuc counter -14%.

From PubChem BioAssay
